Laboratory results as given in PubChem BioAssay AID894 (National Center for Advancing Translational Sciences (NCATS), 2007).
About 6,500 (4.3%) of roughly 150,000 compounds were called active. Another 12% or so got no clear call; they are omitted. The entries come from a sample that favours actives as a whole. Unmarked numbers belong to inactive results. Calls follow the shape of the dose curve; as a rule, active = well fitted inhibition curve with a large enough effect (not every such curve was filed as active); inconclusive = small, poorly fitted or top-dose-only effect, or another doubt; inactive = no such curve, though single readings can be large or run the other way.

target: 15-hydroxyprostaglandin dehydrogenase [NAD(+)] (Homo sapiens) (UniProt P15428); assay: qHTS Assay for Inhibitors of HPGD (15-Hydroxyprostaglandin Dehydrogenase); conditions: purified HPGD, NADH fluorescence kinetic, PGE2 substrate; activity change, negative = inhibition: active compounds read low
How it was run: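 NADH formation kinetics: reaction with 30 uM PGE2 and 1 mM NAD+ (final), 20 nM enzyme, Tris-HCl pH 8 with Tween 20, after 15 min compound preincubation at room temperature. Fluorescence change, last versus first of five reads.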
% is scaled to controls: 0 for no effect and ±100 for the full control effect; potency is read from the fitted curve at half-maximal effect.

15-hydroxyprostaglandin dehydrogenase [NAD(+)] (Homo sapiens), sequence (P15428 whole entry, looked up): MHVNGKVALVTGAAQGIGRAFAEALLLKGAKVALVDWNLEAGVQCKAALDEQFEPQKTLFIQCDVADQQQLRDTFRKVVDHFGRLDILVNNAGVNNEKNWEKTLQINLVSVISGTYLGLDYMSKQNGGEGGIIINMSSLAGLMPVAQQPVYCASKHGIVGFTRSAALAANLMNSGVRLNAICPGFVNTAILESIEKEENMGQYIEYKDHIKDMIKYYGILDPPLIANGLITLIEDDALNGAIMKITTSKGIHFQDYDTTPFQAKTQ

Structure (SMILES) | activity change, negative = inhibition [%] | Potency
COc1ccc(NC(=S)NC2CCS(=O)(=O)C2)cc1 (stereo not drawn) | -7.38 | 
C=CCn1c(SCC(=O)Nc2nc3ccccc3s2)nnc1-c1ccccc1O | -10.2 | 
COc1cc2c(cc1OC)C(=O)NCC(C)(C)O2 | -19.2 | 
CC(C)C(=O)Nc1ccc(C(=O)NNC(=O)c2cccs2)cc1 | -13.5 | 
O=C(/C=C/c1ccc([N+](=O)[O-])cc1)NCCSCc1ccco1 | -22.9 | 
COc1cccc(N(CC(=O)N2CCc3ccccc3C2)S(C)(=O)=O)c1 | -5.24 | 
O=S(=O)(NCc1ccccn1)c1ccc(F)cc1 | -6.74 | 
CS(=O)(=O)N(Cc1ccccc1)c1ccc(C(=O)NN=C2CCCCCC2)cc1 | -5.89 | 
Brc1ccc(/C=N/N2CCN(C3c4ccccc4-c4ccccc43)CC2)s1 | -4.34 | 
Cc1cc(NC(=O)COC(=O)COc2ccc(Cl)cc2C)c([N+](=O)[O-])cc1C | -9.4 | 
O=C(NCCCO)/C(=C\C=C\c1ccccc1)NC(=O)c1ccccc1Cl | -15.4 | 
c1nnc2c3c4c(sc3ncn12)CCC4 | -16.5 | 
O=C(CCl)NNc1cccc(Cl)n1 |  | 28.2 µM (active)
CC(=O)c1sc(N/N=C\c2ccc(C)cc2)nc1C | -20.1 | 
CN(C)C(CNC(=O)c1ccc(S(=O)(=O)NCc2ccco2)cc1)c1ccccc1 (stereo not drawn) | -10.1 | 
COC(=O)c1cc(C(=O)CSc2nc(C)cc(C)n2)ccc1O |  | 17.8 µM (active)
CCOC(=O)c1sc(NC(=O)c2ccncc2)nc1C | -16.2 | 

Structure (SMILES) | activity change, negative = inhibition [%] | Potency
CCOC(=O)c1c(NC(=O)C2CCN(S(=O)(=O)c3ccc(Cl)cc3)CC2)sc2c1CCCC2 | -27.2 | 
Cc1cc(C)cc(Oc2nc3c(C)cccn3c(=O)c2/C=C(\C#N)C(=O)NC2CCS(=O)(=O)C2)c1 (stereo not drawn) | -10.8 | 
O=C(c1ccccc1-c1ccccc1)N1CCOCC1 | -1.91 | 
CC(C)OC(=O)c1sc2nc3c(cc2c1N)C(=O)CCC3 |  | 28.2 µM (active)
Nc1nc(CC(=O)CSc2ccc(Cl)cc2)nc(Nc2ccc(F)cc2)n1 | -7.75 | 
Cc1ccc(C(=O)N2CCCC2)c(F)c1F |  | 10 µM (active)
CC(C)c1ccc(Nc2nnc(SCC(=O)c3nnc(-c4ccccc4)o3)s2)cc1 |  | 31.6 µM (active)
O=C(Nc1ccc(Cl)cc1)c1ccsn1 | -18.4 | 
Cc1ccc(SCC(=O)Nc2ncc(C)s2)cc1 | -20.4 | 
CCCCN(CC)C(=S)Nc1ccc2nc3n(c(=O)c2c1)CCCCC3 | -1.94 | 
CCOc1ccc(S(=O)(=O)N(CC(=O)NCC(F)(F)F)Cc2ccco2)cc1 | -11.9 | 
Cc1nn(C)c(Oc2ccccc2)c1[N+](=O)[O-] | -7.95 | 
Nc1c(C(=O)NCc2ccccc2)sc2nc3c(cc12)C(=O)CCC3 | -24.2 | 
O=C(CNC(c1ccccc1)c1ccccc1)Nc1ccc(F)cc1 | -9.88 | 
C/C(Cc1ccccc1)=N\NC(=O)CNC(=O)c1cccc(Br)c1 | -6.55 | 
CCN(CC)C(=O)CSc1nc2ccccc2o1 | -23.4 | 
